High-throughput results as filed in PubChem BioAssay.
Shown are actives, neighbours in structure and some others; about 11% of the full set was active somewhere.
HEK cytotox: HEK 293 cell cytotoxicity; HEK 293 viability, ATP luminescence (CellTiter-Glo), 48-72 h; Potency, µM (series often up to 115 µM), for inactives: at the top dose activity change, negative = cytotoxicity, actives largely listed as inhibitors; 6.6% of 94,000 active; note: % is set by controls: 0 for no effect and ±100 for the full control effect; nearly all actives have a fitted effect of over 60% in size
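CellTiter-Glo luminescence (cellular ATP) was read after 48 or 72 hr of compound exposure at 37 degree Celsius. Cells were HEK 293 plated at 250 cells/well.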
FLuc inh: blocks purified firefly luciferase enzyme activity. Potency, µM (top dose mostly 115 µM), hits mostly inhibitors. purified P. pyralis luciferase, luminescence, biochemical. 2.5% of 76,000 active. AID 1347043. P08659; note: % is set by controls: 0 for no effect and ±100 for the full control effect; nearly all actives have a fitted effect of over 65% in size
Target sequence (P08659 whole entry, looked up): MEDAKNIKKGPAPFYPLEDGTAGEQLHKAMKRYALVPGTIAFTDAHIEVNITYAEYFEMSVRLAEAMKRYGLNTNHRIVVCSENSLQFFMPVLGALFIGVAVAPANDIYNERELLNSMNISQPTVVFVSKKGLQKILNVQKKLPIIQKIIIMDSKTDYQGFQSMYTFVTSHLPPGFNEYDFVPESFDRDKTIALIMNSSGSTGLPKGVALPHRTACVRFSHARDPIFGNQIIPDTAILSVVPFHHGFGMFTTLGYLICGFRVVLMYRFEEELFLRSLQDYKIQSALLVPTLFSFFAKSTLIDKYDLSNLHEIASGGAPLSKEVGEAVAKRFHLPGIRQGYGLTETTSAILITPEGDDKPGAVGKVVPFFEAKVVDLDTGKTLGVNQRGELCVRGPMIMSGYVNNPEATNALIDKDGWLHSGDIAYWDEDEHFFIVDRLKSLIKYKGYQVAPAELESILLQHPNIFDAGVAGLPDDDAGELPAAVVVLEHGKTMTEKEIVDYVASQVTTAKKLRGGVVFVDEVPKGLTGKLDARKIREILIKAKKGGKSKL
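Cell-free enzyme assay, 10nM P. pyralis luciferase, luciferin and ATP each at 10uM. Inhibition profiled over a 6-point titration, read as luminescence.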
hNpr1 antagonist: antagonists of human natriuretic peptide receptor Npr1; HEK293 hNpr1 GloSensor cGMP, ANP-stimulated luminescence; Potency, µM (highest dose often 46.3 µM), for the others: at the highest dose activity change, negative = inhibition, most hits filed as inhibitors; 1.6% of 76,000 active; calls by dose curve; note: % is set by controls: 0 for no effect and ±100 for the full control effect; nearly all actives have a fitted effect of over 60% in size
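Compound pre-incubated 30 min at room temperature on GloSensor-loaded HEK293 cells stably carrying hNpr1 and the pGS-40F cGMP biosensor. Stimulation uses hNppA at 0.1 nM final; luminescence is taken at baseline and 20 min post-agonist.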
3T3 cytotox: cytotoxic compounds in NIH 3T3 cells; Potency, µM (highest dose often 96.7 µM), without a hit: top-dose activity change, negative = cytotoxicity, usual class: inhibitors; 4.3% of 94,000 active; NIH 3T3 viability, CellTiter-Glo ATP luminescence, 48-72 h; note: % is set by controls: 0 for no effect and ±100 for the full control effect; nearly all actives have a fitted effect of over 55% in size
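Cells were seeded at 400 per well, treated with pin-transferred compound, and kept 48 or 72 hr at 37 °C before CellTiter-Glo addition and luminescence imaging of cellular ATP.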
Npr1 antag conf: confirmation of human Npr1 natriuretic peptide receptor antagonists. HEK293 hNpr1 cGMP GloSensor luminescence, ANP-stimulated. 76% of 1,400 active. shares compounds with hNpr1 antagonist. AID 1347044. Potency, µM (series often up to 57.6 µM), for the others: at the top dose activity change, negative = inhibition, hits mostly inhibitors; calls by dose curve; note: nearly all actives have a fitted effect of over 70% in size
NPR2 antag: selectivity test of Npr1 antagonists against human Npr2. 67% of 1,400 active. Potency, µM (highest dose often 57.6 µM), for inactives: at the highest dose activity change, negative = inhibition, hits mostly inhibitors. HEK293 hNpr2 GloSensor cGMP luminescence, CNP-stimulated. shares compounds with hNpr1 antagonist; calls by dose curve; note: nearly all actives have a fitted effect of over 70% in size
FLuc counter: counter-screen for Npr1 antagonists: firefly luciferase inhibitors | shares compounds with hNpr1 antagonist | purified FLuc enzyme, luminescence, Km substrate | Potency, µM (doses to about 57.6 µM), inactives show at the highest dose activity change, negative = inhibition, most hits filed as inhibitors | 0.7% of 1,400 active; note: 0% is about no effect
GloSensor cGMP: control cell line activity, Npr1 antagonist counter-screen. shares compounds with hNpr1 antagonist. HEK293 GloSensor cGMP, SNP-stimulated, luminescence. Potency, µM (doses to about 57.6 µM), for the others: at the top dose activity change, negative = inhibition, usual class: inhibitors. 69% of 1,400 active; calls by dose curve; note: % is set by controls: 0 for no effect and ±100 for the full control effect; nearly all actives have a fitted effect of over 70% in size
* hit, by the source's call; i = inactive; ? = inconclusive; . = not tested or not shown; [ ] = another dose, or the depositor's remark. Unless noted, calls come from the whole dose curve; as a rule, active = well fitted curve in the direction sought with a large enough effect; inconclusive = small, poorly fitted or top-dose-only effect, or another doubt; inactive = no such curve, though single readings can be large; an effect the other way counts as inactive or inconclusive. Potency is the fitted concentration of half-maximal effect.

SMILES | HEK cytotox | FLuc inh | hNpr1 antagonist | 3T3 cytotox | Npr1 antag conf | NPR2 antag | FLuc counter | GloSensor cGMP
CN1CCCN(C(=O)C2CCC2)c2ccccc21 | -12% | i | -6% | -20% | . | . | . | .
CCCc1cc(C(=O)N2CCC(=O)N(Cc3ccccc3)C(CC)C2)ccn1 (stereo not drawn) | ? | i | 11µM* | ? | 9.7µM* | 12µM* | -2% | 11µM*
CCC(=O)N1CCc2sc(C(=O)N3CCN(c4cccc(Cl)c4)CC3)cc2C1 | ? | i | 10µM* | ? | 19µM* | 19µM* | 5% | 17µM*
CC(C)c1noc([C@@H]2Cc3nc[nH]c3CN2Cc2ccc(F)cc2)n1 | ? | i | -15%[70.6 µM] | ? | . | . | . | .
COc1ccc(C2Cn3nnc(C(=O)NC4CCCCCCC4)c3CO2)cc1 (stereo not drawn) | ? | i | ? | ? | ? | ? | -1% | 19µM*
Cc1nc(C2CC(O)C2)cc(N2CCN(c3nc4ccccc4s3)CC2)n1 (stereo not drawn) | ? | i | 7.1µM* | ? | 9.7µM* | 11µM* | 1% | 8.6µM*
CNc1nccc(N2CCC(CC(=O)NCc3ccccn3)CC2)n1 | ? | i | 0% | -8% | . | . | . | .
Cc1cc(C)c(CNC(=O)c2nc(-c3ccccc3O)cc3c2ccn3C(C)C)c(=O)[nH]1 | ? | i | -1%[70.6 µM] | ? | . | . | . | .
COc1ccc(-c2noc(CC3CCN(C(=O)Cc4ccc(OC)c(Cl)c4)CC3)n2)cc1 | ? | i | 13µM* | ? | 24µM* | 24µM* | 0% | 17µM*
COc1cccc(CNc2ncnc3c2CN(C2CCCC2)C(=O)CN3C)c1 | -1% | . | . | ? | . | . | . | .
CCN1C(=O)C2(CCN(S(=O)(=O)c3ccc(C)c(F)c3)CC2)c2ccccc21 | 16% | i | 1% | -5% | . | . | . | .
CCOc1ccc(NC(=O)CCC2CCN(c3cc(NC4CC4)ncn3)CC2)cc1 | ? | i | ? | -19% | ? | ? | -29% | ?
CCc1cc(=O)n(CC(=O)Nc2ccc3c(c2)OCCO3)c(-c2cccc(F)c2)n1 | ? | i | ? | ? | ? | -27% | 1% | ?
O[C@H]1CC[C@@H](Cc2cc(-c3ccc(F)cc3)on2)O[C@@H]1CNC1CCCCC1 | ? | i | ? | 40µM* | ? | ? | -23%[86.2 µM] | -20%[86.2 µM]
COc1cc(F)cc(-c2cnc3[nH]cc(CC(=O)N4CCOCC4)c3c2)c1 | ? | i | 6.3µM* | ? | 3.1µM* | 18µM* | ? | 7.9µM*
COc1ccccc1Nc1ccnc(N2CCC(C(=O)N3CCOCC3)CC2)n1 | 2% | . | . | ? | . | . | . | .
Cc1noc(C)c1-c1cc2c(c(-c3ccccc3)c1)C(=O)N(C)C2 | 40µM* | i | 28µM* | ? | 28µM* | 18µM* | 1%[86.2 µM] | 18µM*
O=C(c1ccc(F)cc1)N1CCC2(CC1)CC(N(Cc1ccc(F)cc1)C1CC1)CCO2 (stereo not drawn) | ? | i | ? | ? | ? | ? | 5% | ?
COc1ccc(NC(=O)c2cc3c(N(C)Cc4ccccc4)nc(C)cn3n2)cc1 | ? | i | 6% | ? | . | . | . | .
Fc1ccc2c(c1)nc1n2[C@@H](CNCc2cnc3ccccc3c2)COC1 | ? | i | 35µM* | -26%[138 µM] | 40µM* | ? | -3%[86.2 µM] | 40µM*
O=C(NC1CCN(c2cc(-c3ccc(F)cc3)[nH]n2)C1)c1ccc2[nH]ccc2c1 (stereo not drawn) | ? | i | -8% | ? | . | . | . | .
CCCn1cc(C(=O)NCC2COc3cc(OC)ccc3C2)c(C)n1 (stereo not drawn) | ? | i | 11µM* | ? | 19µM* | 22µM* | -1% | 19µM*
COc1ccc2[nH]c(C[C@@H]3C[C@@H](C(C)C)[C@H](CN(Cc4ccccn4)Cc4ccccn4)C=C3C)nc2n1 | ? | i | -13% | ? | . | . | . | .
COc1cc(Cl)ccc1C(=O)N1CCN(c2cc(-c3cccs3)[nH]n2)CC1 | 25µM* | i | 11µM* | ? | 19µM* | 19µM* | 2% | 17µM*
COc1ccc(-c2noc(CC3CCN(C(=O)c4ccccc4OC)CC3)n2)cc1 | ? | i | 10µM* | ? | 14µM* | 14µM* | 0% | 12µM*
SMILES | HEK cytotox | FLuc inh | hNpr1 antagonist | 3T3 cytotox | Npr1 antag conf | NPR2 antag | FLuc counter | GloSensor cGMP
O=C(Cc1ccc(Br)cc1)N1CCCN(c2cc(-c3ccc(F)cc3)[nH]n2)CC1 | ? | i | ? | ? | ? | ? | 2% | 27µM*
COc1ccccc1N1CCN([C@@H]2[C@H](O)[C@H](CO)O[C@@H]2CN(Cc2ccc(F)cc2)Cc2ccc(F)cc2)CC1 | 28µM* | i | ? | 32µM* | ? | 14µM* | 0% | -24%
CNC(=O)c1cc(C2CC2)nc2c1c(C1CCCN1C(=O)c1ccc(C(F)(F)F)cc1)nn2C (stereo not drawn) | -24% | . | . | -34% | . | . | . | .
Cc1cccc2nc(C(=O)N3CCCC(c4[nH]ncc4-c4ccccc4)C3)cn12 (stereo not drawn) | ? | i | ? | ? | ? | ? | -2% | 8%
Cc1nn(C)c(C)c1S(=O)(=O)N1CCCC(Cn2c(C3CC3)nc3cccnc32)C1 (stereo not drawn) | 1% | i | -1% | ? | . | . | . | .
COc1nccc(N2CCC(CC(=O)NCc3ccccc3F)CC2)n1 | ? | i | ? | ? | ? | ? | 3% | ?
CN(C)CCNC(=O)c1nc2nc(-c3ccccc3)c(-c3ccc(O)c(F)c3)cc2n1C | 71µM* | i | 22µM* | 45µM* | 35µM* | 20µM* | 2%[86.2 µM] | -8%[86.2 µM]
COc1ccc(-n2nc(C3CCN([S+](=O)([O-])c4ccc(C)cc4)CC3)[nH]c2=O)cc1 | i | i | 14% | 1% | . | . | . | .
CNC(=O)c1cc(C2CC2)nc2onc(C3CCN(C(=O)Cc4ccc(F)cc4)C3)c12 (stereo not drawn) | -20% | . | . | ? | . | . | . | .
